Measured values: PubChem BioAssay (NCATS)
Results filed as inconclusive are left out. A call without a number means that no potency is given here. Active and inactive are the calls of the source. Calls follow the shape of the dose curve; as a rule, active = well fitted inhibition curve with a large enough effect; inconclusive = small, poorly fitted or top-dose-only effect; inactive = no such curve, though single readings can be large or run the other way.

What follows are compounds tested against Tumor susceptibility gene 101 protein (Homo sapiens) (UniProt Q99816) (assay: qHTS Assay for Iinhibitors of HIV-1 Budding by Blocking the Interaction of PTAP/TSG101: Hit Validation (AID 651600; also: nearly all actives have a fitted effect of over 70% in size)). Settings: PTAP peptide/TSG101 UEV interaction, biochemical assay; series mostly up to 57.5 µM.
Tumor susceptibility gene 101 protein (Homo sapiens), sequence (Q99816 whole entry, looked up, the tested form may be a part): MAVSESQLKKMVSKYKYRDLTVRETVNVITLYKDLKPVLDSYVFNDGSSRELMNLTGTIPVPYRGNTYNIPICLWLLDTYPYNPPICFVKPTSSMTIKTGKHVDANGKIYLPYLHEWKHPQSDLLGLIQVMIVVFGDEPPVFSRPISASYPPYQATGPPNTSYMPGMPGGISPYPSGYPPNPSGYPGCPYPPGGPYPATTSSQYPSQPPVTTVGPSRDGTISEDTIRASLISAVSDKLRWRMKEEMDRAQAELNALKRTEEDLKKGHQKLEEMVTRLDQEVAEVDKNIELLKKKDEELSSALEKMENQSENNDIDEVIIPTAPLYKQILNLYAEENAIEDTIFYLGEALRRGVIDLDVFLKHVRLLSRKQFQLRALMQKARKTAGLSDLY
Outline: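 FITC-PTAP peptide (50 nM final) binding to Tsg101 binding domain (10 uM final) was measured by polarization after 20 min at r.t. with compounds, in 10 mM HEPES pH 7.5 buffer with 0.15 M NaCl and 0.01% Tween 20.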
Potency is read from the fitted curve at half-maximal effect.

SMILES | Potency
Nc1c(C(=O)c2cccs2)sc2nsc(SCCN3CCCCC3)c12 | 14.6 µM (active)
O=S(=O)(Nc1nc2n(n1)C(c1ccccc1)C=C(c1ccc(Cl)cc1)N2)c1ccccc1 (stereo unspecified) | inactive
COc1ccc(-c2cc(C(F)(F)F)c3c(N)c(C(=O)NCCSC)sc3n2)cc1 | inactive
O=C1/C(=N\S(=O)(=O)c2cccs2)C([n+]2cccc(Cc3ccccc3)c2)=C([O-])c2ccccc21 | 16.3 µM (active)
COc1ccc(-c2onc3ccc(Br)cc23)cc1 | inactive
Cc1ccc(/C=C/C(=O)Nc2ccc(S(=O)(=O)Nc3onc(C)c3C)cc2)cc1 | inactive
Cc1c(C(=O)N(C)c2cccc(C(F)(F)F)c2)sc2nc3n(c(=O)c12)CCCCC3 | inactive
O=C(O)c1ccc(-n2c(-c3ccc(Br)cc3)n[nH]c2=S)cc1 | inactive
CCN(CC)c1ccc2cc(-c3nc(-c4ccc(OC)cc4)cs3)c(=O)oc2c1 | inactive
Cc1cccc(N=Nc2c(O)[nH]c3ccc(F)cc23)c1 | inactive
CC(=O)N1c2ccccc2C(=O)C1N1CCCCC1 (stereo unspecified) | inactive
Cc1ccccc1-c1ccc(/C=C2/SC(N3CCOCC3)=NC2=O)o1 | inactive
O=C(NCc1cc(C(F)(F)F)ccc1Cl)c1cccc2c1C(=O)c1ccc(N3CCC(Cc4ccccc4)CC3)cc1S2(=O)=O | 13 µM (active)
COc1ccc(OC)c(S(=O)(=O)Nc2cc3c(cc2C)n(C)c(=O)c(=O)n3C)c1 | inactive
O=C(CCN1C(=O)/C(=C/c2ccco2)SC1=S)Nc1ccc(O)cc1C(=O)O | inactive
O=C(/C=C/c1ccc(Cl)cc1Cl)c1nc2ccccc2[nH]1 | 20.6 µM (active)
